# Experimental data: PubChem BioAssay (NCATS)
# Records with an inconclusive call do not appear. The source made the active and inactive calls. Unless noted, the rule behind the calls is not given here.
# Assays:
# [1] = qHTS profiling of the MIPE4 collection as inhibitors of Plasmodium falciparum (3D7) proliferation (AID 743344);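 note: scaled between DMSO vehicle wells and 0.29 µM artemisinin as full inhibition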; conditions: P. falciparum 3D7 in erythrocytes, SYBR Green DNA fluorescence, 72 h; at 28.5 µM unless noted
# Procedure, shortened: (§1)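 Parasite DNA was quantified by SYBR Green I fluorescence (ex 485, em 535 nm) after overnight lysis in saponin/Triton buffer at room temperature. Cultures at 0.3% parasitemia and 2.5% hematocrit were first exposed to compound for 72 h at 37 C; signals were normalised to artemisinin (0.29 uM) and vehicle wells.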
# [2] = qHTS profiling of the MIPE4 collection as inhibitors of Plasmodium falciparum (DD2) proliferation (AID 743345); conditions: P. falciparum Dd2 in erythrocytes, SYBR Green DNA, 72 h; at 28.5 µM unless noted
# Procedure, shortened: as §1
# [3] = qHTS profiling of the MIPE4 collection as inhibitors of Plasmodium falciparum (DD2) proliferation (Rep 2) (AID 743346); conditions: P. falciparum Dd2 in erythrocytes, SYBR Green DNA, 72 h; at 28.5 µM unless noted
# Procedure, shortened: as §1
# [4] = qHTS profiling of the MIPE4 collection as inhibitors of Plasmodium falciparum (HB3) proliferation (AID 743347);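 note: plate controls were DMSO vehicle wells for no effect and artemisinin wells for full effect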; conditions: P. falciparum HB3 in erythrocytes, SYBR Green DNA, 72 h; at 28.5 µM unless noted
# Procedure, shortened: as §1
# [5] = High-throughput drug toxicity screening in the BPDCN cell line Gen2.2 (AID 1224824); conditions: Gen2.2 BPDCN cells; at 45.8 µM (top of the series) unless noted;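 note: cells exposed to compounds for 48 h before reading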
# Procedure, shortened: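 CellTiter-Glo luminescence read after 48 h compound exposure at 37 C defines viability; percent activity set with DMSO as 100% and bortezomib (9.2 uM final) as 0%. 500 exponentially growing cells per well, RPMI plus 10% FBS.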
# [6] = High-throughput drug toxicity screening in the BPDCN cell line Cal-1 (AID 1224825); conditions: Cal-1 BPDCN cell viability, qHTS; at 45.8 µM (top of the series) unless noted
# Procedure, shortened: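 CellTiter-Glo luminescence after 48 h compound exposure; percent activity scaled with DMSO as 100% and bortezomib (9.2 uM final) as 0%. Cal-1 cells seeded at 500/well in RPMI, 10% FBS, no phenol red.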
# [7] = qHTS assay for measurement of the activity of small molecule inhibitors on Zika virus induced Caspase-3 activity in human iPSC derived neural progenitor cells (hNPCs) (AID 1224857; active = well fitted curve in the direction sought with a large enough effect; an effect the other way counts as inactive or inconclusive; note: % of control where 0% means no effect; nearly all actives have a fitted effect of over 65% in size)
# Procedure, shortened: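 Quantitative HTS format: human iPSC neural progenitors, 1 h compound pretreatment, ZIKV 2 FFU/cell for 6 h at 37 C. Percent inhibition derived from luminescent caspase-3/7 signal between uninfected and infected controls.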
# [8] = qHTS assay for measurement of the activity of small molecule inhibitors on Zika virus induced Caspase-3 activity in human astrocytoma cells (AID 1224859; active = well fitted curve in the direction sought with a large enough effect; an effect the other way counts as inactive or inconclusive;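 note: plate controls were ZIKV-infected untreated cells for no effect and uninfected cells for full effect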)
# Procedure, shortened: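 Readout is luminescence from Caspase-Glo 3/7 added after a 6 h ZIKV infection (2 FFU/cell) of compound-pretreated (1 h) SNB-19 cells; data expressed as % inhibition versus uninfected and infected wells.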
# [9] = qHTS Assay for Identifying Gametocytocidal Compounds (AID 743244; active = well fitted curve in the direction sought with a large enough effect; an effect the other way counts as inactive or inconclusive; note: potency is the fitted concentration of half-maximal effect;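 for max response: % is set by controls: 0 for no effect and ±100 for the full control effect; actives lower the fluorescent signal which means gametocytes are killed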); conditions: P. falciparum 3D7 stage III-V gametocytes, alamarBlue, 72 h; max response: stronger effect = lower value
# Procedure, shortened: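 A resazurin-based viability read-out was applied to mature P. falciparum gametocytes: 72 h compound treatment, then 24 h dye incubation, with falling fluorescence signalling gametocytocidal effect.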
# [10] = qHTS profiling for inhibitors of Plasmodium falciparum (3D7) proliferation (AID 743322);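 note: infected erythrocytes exposed to compound for 72 h before lysis; 100% = DMSO vehicle wells and 0% = 0.29 µM artemisinin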; conditions: P. falciparum 3D7 proliferation; at 28.7 µM (top of the series)
# Procedure, shortened: as §1
# [11] = qHTS profiling for inhibitors of Plasmodium falciparum (DD2) proliferation (AID 743323); conditions: lower = more inhibition; at 28.7 µM (top of the series)
# Procedure, shortened: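 Parasite DNA quantified by SYBR Green fluorescence (ex 485, em 535 nm) after saponin/Triton lysis and overnight dark incubation. Cultures: 0.3% parasitemia, 2.5% hematocrit, 72 h, 37 C; data scaled between DMSO and 0.29 uM artemisinin.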
# [12] = qHTS profiling for inhibitors of Plasmodium falciparum (HB3) proliferation (AID 743324; active = well fitted curve in the direction sought with a large enough effect; an effect the other way counts as inactive or inconclusive;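 note: 100% = DMSO vehicle wells and 0% = artemisinin-treated control wells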); conditions: Plasmodium falciparum HB3 blood-stage proliferation; at 28.7 µM (top of the series)
# Procedure, shortened: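 SYBR Green fluorescence (485 ex/535 em) of lysed cultures, incubated overnight at room temperature in the dark, quantifies parasite DNA. Infected erythrocytes at 0.3% parasitemia and 2.5% hematocrit were exposed 72 h; values normalized to DMSO and 0.29 uM artemisinin controls.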
# [13] = qHTS assay for small molecule agonists of the antioxidant response element (ARE) signaling pathway measured by Nrf2-dependant transcriptional activity (AID 720636; active = well fitted curve in the direction sought with a large enough effect in the repeat runs; an effect the other way counts as inactive or inconclusive;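 note: HepG2 cells with an ARE-driven luciferase reporter; % of control where 0% means no effect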)
# Procedure, shortened: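 Attachment 6 hr at 37 C, then compound versus DMSO vehicle for 16 hr in ARE-luc HepG2 cells (1% dialyzed FBS); luminescence recorded 30 min after ONE-Glo addition at room temperature.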
# [14] = qHTS assay for small molecule agonists of the antioxidant response element (ARE) signaling pathway measured by Nrf2-dependant transcriptional activity - cell viability counter screen (AID 720653; active = well fitted curve in the direction sought with a large enough effect in the repeat runs; an effect the other way counts as inactive or inconclusive; note: % is set by controls: 0 for no effect and ±100 for the full control effect); conditions: ARE-bla HepG2 viability, CellTiter-Glo ATP luminescence, 16 h; stronger effect = lower value
# Procedure, shortened: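 ARE-bla HepG2 cells treated with compounds for 16 h at 37C; this counter screen measures viability as intracellular ATP by CellTiter-Glo luminescence after 30 min at room temperature.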
# [15] = qHTS assay for cell viability of HEK293 cells (AID 743288; active = well fitted curve in the direction sought with a large enough effect; an effect the other way counts as inactive or inconclusive; note: % is set by controls: 0 for no effect and ±100 for the full control effect; nearly all actives have a fitted effect of over 50% in size); conditions: ATP luminescence (CellTiter-Glo), 18 h, stronger effect = lower value
# Procedure, shortened: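 Readout is luciferase-coupled ATP content (CellTiter-Glo luminescence, 30 min room temperature) as a measure of metabolically competent cells. Parental HEK293 cells were plated 5 h or more before compound addition, then treated 18 h at 37 C.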
# [16] = qHTS assay for cell viability of the p53RE-bla HCT-116 cell line (AID 743292; active = well fitted curve in the direction sought with a large enough effect; an effect the other way counts as inactive or inconclusive; note: % is set by controls: 0 for no effect and ±100 for the full control effect; nearly all actives have a fitted effect of over 55% in size)
# Procedure, shortened: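 Compound-exposed HCT-116 (p53RE-bla) cells, 4,000 per well, were kept 16 h at 37 C following a 5 h preincubation. Cell number was estimated from total ATP by CellTiter-Glo luminescence read after 30 min at room temperature.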
SMILES,"parasite growth, % of DMSO control [1]","parasite growth remaining, % of DMSO control (lower = more inhibition) [2]","parasite growth, % of control (lower = inhibition) [3]","growth, % of control [4]","cell viability, % of control (lower = more cytotoxic) [5]",viability (% of control) [6],Potency [7],Potency [8],Potency [9],remaining parasite growth % (stronger effect = lower value) [10] [%],"activity, percent of control [11] [%]",max response [9],"remaining proliferation (% of control), lower = more inhibition [12] [%]",outcome [13],max response [14],max response [15],outcome [16]
Nc1cccc(-c2cc3c(Oc4cccc(O)c4)ncnc3[nH]2)c1,33.1%,86%,52.9%,43.2%,115%,9.2%,inactive,inactive,–,–,–,–,–,–,–,–,–
O=C1CCC[C@@H]2[C@H]3CCC[N+]4([O-])CCC[C@@H](CN12)[C@@H]34 (stereo not given in full),64.9%,33.8%,61.6%,68.6%,92.5%,100%,inactive,inactive,–,–,–,–,–,–,–,–,–
Cc1cc(CN2CCN(c3c(Br)cnc4nc(-c5ccc(N6CCN(C)CC6)cc5)[nH]c34)CC2)no1,15.7%,6.44%,25.8%,4.61%,3.72%,2.79%,inactive,inactive,–,–,–,–,–,–,–,–,–
COc1ccc(-c2cc3c(C)nc(N)nc3n(C3CCC(OCCO)CC3)c2=O)cn1 (stereo not given),5.2%,7.58%,7.09%,3.04%,9.04%,3.91%,inactive,inactive,–,–,–,–,–,–,–,–,–
Cc1cc(C(=O)N2CCN(c3cccc(Cl)c3)CC2)n(-c2ccccc2)n1,97.2%,107%,98.6%,108%,88.4%,18.2%,inactive,inactive,–,–,–,–,–,–,–,–,–
NC(=O)Nc1cc(-c2cccc(F)c2)sc1C(=O)N[C@H]1CCCNC1,7.3%,10.6%,15.5%,6.42%,7.53%,4.12%,inactive,–,18.7 µM (active),-0.937,5.1,–,–,–,–,–,–
COCCOc1ccc2c(c1)ncn2-c1ccc2cccc(N3CCC(N)CC3)c2n1,5.56%,7.14%,13.1%,4.14%,3.06%,1.98%,inactive,inactive,–,–,–,–,–,–,–,–,–
NC(=O)c1cccc2cn(-c3ccc([C@@H]4CCCNC4)cc3)nc12,12.4%,11.3%,25.3%,6.74%,116%,5.94%,inactive,inactive,–,–,–,–,–,–,–,–,–
Cc1cc(Nc2nc(N[C@@H](C)c3ccc(F)cc3)c(C#N)cc2F)n[nH]1,7.05%,7.99%,9.75%,6.34%,218%,12.6%,inactive,inactive,–,–,–,–,–,–,–,–,–
COC(=O)Nc1ccc(-c2nc(N3CCOCC3)c3cnn(C4CCN(Cc5cccnc5)CC4)c3n2)cc1,5.62%,7.48%,9.27%,4.59%,4.27%,3.04%,inactive,inactive,–,–,–,–,–,–,–,–,–
Nc1ccn([C@@H]2CS[C@H](CO)O2)c(=O)n1,404% [at 57.5 µM],100% [at 57.5 µM],146% [at 57.5 µM],263% [at 57.5 µM],218% [at 92.2 µM],11% [at 92.2 µM],inactive,inactive,–,–,–,–,–,–,–,–,–
COc1cc2c(NC3CCN(C(C)C)CC3)nc(C3CCCCC3)nc2cc1OCCCN1CCCC1,5.09%,6.68%,10.3%,4.41%,9.63%,4.14%,inactive,inactive,–,–,–,–,–,–,–,–,–
COc1cc2c(Oc3ccc(NC(=O)C4(C(=O)Nc5ccc(F)cc5)CC4)cc3F)ccnc2cc1OCCCN1CCOCC1,7.43%,5.88%,20.2%,8.86%,10.2%,4.49%,inactive,–,18.7 µM (active),-2.01,-0.633,–,–,–,–,–,–
CC(=O)Nc1sc2c(c1-c1nc3ccccc3s1)CNC2,20.4%,15.4%,24%,10.8%,8.36%,4.86%,inactive,–,–,100,96.7,20.9% (inactive),–,–,–,–,–
O=C(CCCCCCNC(=O)c1cnc(N(c2ccccc2)c2ccccc2)nc1)NO,5.31%,7.75%,7.25%,11%,5.14%,3.58%,inactive,inactive,–,–,–,–,–,–,–,–,–
CCC(=C(c1ccccc1)c1ccc(OCCN(C)C)cc1)c1ccccc1,53.1%,37.8%,31%,69.7%,31.7%,23.2%,inactive,–,–,17.2,5.96,-26.2% (inactive),8.11,–,–,–,–
Nc1ccc(S(=O)(=O)Nc2ncccn2)cc1,92.1%,105%,69.1%,63.8%,115%,103%,inactive,inactive,–,–,–,–,–,–,–,–,–
Cc1nc(Nc2n[nH]c3c2CN(C(=O)N[C@H](CN(C)C)c2ccccc2)C3(C)C)c2sccc2n1,4.72%,7.44%,9.85%,6.35%,0.772%,1.64%,inactive,inactive,–,–,–,–,–,–,–,–,–
COC(=O)Nc1nc2ccc(C(=O)c3ccc(F)cc3)cc2[nH]1,66.2%,96.2%,69.2%,61.7%,78.4%,25%,inactive,inactive,–,–,–,–,–,–,–,–,–
CC(O)C1C(=O)N2C(C(=O)O)=C(SC3CNC(C(=O)N(C)C)C3)C(C)C12 (stereo not given),87.4%,93.4%,82.6%,75.4%,120%,98.9%,inactive,inactive,–,–,–,–,–,–,–,–,–
O=C(O)CCCc1c[nH]c2ccccc12,102%,20.4%,142%,102%,90.6%,32.3%,inactive,–,–,–,–,–,–,inactive,0.64% (inactive),-3.33% (inactive),inactive
